Among all 1,300 compounds or so, about 460 (35%) were called active. Not shown: some 39% with an inconclusive outcome. Calls follow the shape of the dose curve; as a rule, active = well fitted inhibition curve with a large enough effect; inconclusive = small, poorly fitted or top-dose-only effect; inactive = flat fitted curve, though single readings scatter. This is one part of the list.
Target: Protein phosphatase EYA2 (Homo sapiens) (UniProt O00167)
Assay: qHTS for Inhibitors of the Phosphatase Activity of Eya2: Confirmatory Assay for Cherry-picked Compounds; also: nearly all actives have a fitted effect of over 65% in size
Settings: purified EYA2 phosphatase activity, qHTS confirmation; series mostly up to 46.1 µM
In short: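 Eya2 (0.2 uM working solution) preincubated 10 min at room temperature with compound in pH 7.5 HEPES buffer with MgCl2, BSA, DTT. OMFP added (50 uM working solution), 10 min more; fluorescence 485/525 nm, normalized to EGTA and DMSO.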
Potency is read from the fitted curve at half-maximal effect.

Sequence of Protein phosphatase EYA2 (Homo sapiens) (O00167 whole entry, looked up): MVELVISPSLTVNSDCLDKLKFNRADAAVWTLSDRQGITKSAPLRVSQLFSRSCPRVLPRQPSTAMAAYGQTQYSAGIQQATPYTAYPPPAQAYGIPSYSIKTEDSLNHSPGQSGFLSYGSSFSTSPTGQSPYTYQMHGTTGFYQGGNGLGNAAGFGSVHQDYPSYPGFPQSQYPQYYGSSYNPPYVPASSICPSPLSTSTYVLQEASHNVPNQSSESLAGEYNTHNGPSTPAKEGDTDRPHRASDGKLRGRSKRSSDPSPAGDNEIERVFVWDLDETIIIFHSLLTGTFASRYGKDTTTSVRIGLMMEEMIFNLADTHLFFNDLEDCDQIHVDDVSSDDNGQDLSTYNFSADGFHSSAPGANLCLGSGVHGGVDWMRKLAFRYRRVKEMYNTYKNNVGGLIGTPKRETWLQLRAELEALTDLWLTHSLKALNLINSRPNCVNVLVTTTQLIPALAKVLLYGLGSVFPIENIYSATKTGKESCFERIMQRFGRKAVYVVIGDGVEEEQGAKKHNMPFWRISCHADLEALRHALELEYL

Potency, active:
CCOC(=O)Cc1nnc(NC(=O)C(CC)Sc2nnc3c4ccccc4n(C)c3n2)s1 (stereo not drawn) 16.9 µM
Cc1ccccc1C(=O)NC(=S)Nc1ccccc1N1CCCC1 13.5 µM
O=C(Nc1ccccc1Cl)N1CCN(c2ccc3nnc(-c4ccccc4)n3n2)CC1 6.75 µM
COc1ccc(-n2nc(C)cc2Nc2ccccc2C(=O)O)cc1 6.01 µM
NC(=O)c1ccc(-c2nnc(Nc3ccc(S(N)(=O)=O)cc3)c3ccccc23)cc1 13.5 µM
CN(C)c1ccc(N=Nc2ccnc3ccccc23)cc1 3.38 µM
CC(C)Nc1nnc(SCC(=O)Nc2ccc3c(c2)C(=O)c2ccccc2C3=O)s1 6.75 µM
Cc1ccc(C(=O)CSc2nnc(CNc3nc(-c4ccccc4)cs3)n2C)cc1 7.57 µM
COc1ccc(C(=O)Nc2nc(-c3ccccn3)cs2)cc1S(=O)(=O)N1CCOCC1 1.51 µM
COc1ccc(NC(=O)CSc2ccc(-c3ccccn3)nn2)cc1OC 3.79 µM
O=C(O)c1cccc(Nc2nc(-c3ccccc3)nc3ccccc23)c1 9.53 µM
COc1ccccc1CNC(=O)CSc1ccc(-c2ccccn2)nn1 12 µM
O=S(=O)(Nc1cccc(-c2cn3cccnc3n2)c1)c1ccc(F)cc1 13.5 µM
CCN1C(=O)/C(=C2/C=Cc3ccccc3N2CC)SC1=S 3.79 µM
COc1cc(NC(=O)CSc2ccc(-c3ccccn3)nn2)cc(OC)c1 2.13 µM
O=C(O)CCCCCNS(=O)(=O)c1cccc2c1C(=O)c1ccccc1C2=O 6.01 µM
COc1ccc(NC(=O)/C(C#N)=C/c2ccc(-c3ccc(Cl)c(C(=O)O)c3)o2)cc1 19 µM
COc1ccc(CCNc2nc(-c3ccccn3)cs2)cc1OC 7.57 µM
Cc1cc(C(=O)c2ccccc2)cc(C)c1O 1.9 µM
S=C(NCCCc1cnc[nH]1)NCCCN(Cc1ccc(Cl)cc1)c1ccc(-c2ccccc2)cn1 16.9 µM
O=[N+]([O-])c1ccccc1Nc1nc(-c2cccnc2)cs1 15.1 µM
CCc1ccc2oc(-c3ccc(OC)cc3)cc(=Nc3c(C)n(C)n(-c4ccccc4)c3=O)c2c1 16.9 µM
Nc1nccnc1C(=O)OCC(=O)Nc1ccc2[nH]c(=O)[nH]c2c1 13.5 µM
CCOC(=O)c1c(C)oc2c1c(C=NCc1ccccn1)c(O)c1ccccc12 15.1 µM
CCN(CC)c1ccc(NC(=O)c2ccc3c(c2)c(C)c(C)n3C)cc1 13.5 µM
Clc1ccc(-c2ccc(CNCc3ccccn3)o2)cc1 15.1 µM
COc1ccc(/C=C(/C#N)C(=O)Nc2ccc(O)cc2)cc1C(=O)O 9.53 µM
COc1cccc(/C=N/N2C(=O)CSC2=S)c1O 0.478 µM
Cc1ccc(C(=O)N/C(=C\c2ccco2)C(=O)NCCCn2ccnc2)cc1 4.26 µM
COc1ccc(N2CCN(C(=O)c3cc(-c4cc(OC)ccc4OC)nc4ccccc34)CC2)cc1 16.9 µM
COc1ccc(Nc2nc(-c3c(C)nc4ncccn34)cs2)cc1 3.38 µM
O=C(Oc1ccc2c(c1)OCC2=O)c1ccccc1 4.78 µM
COc1cccc2c1C(=O)/C(=C/c1ccc(N(C)C)cc1)C2 4.26 µM
CC(=O)Oc1cccc2c1C(=O)C1CC=CC(OC(C)=O)C1C2=O (stereo not drawn) 15.1 µM
CCN(CC)c1ccc(/C=C2\C=Cc3ccccc32)cc1 6.75 µM
O=C(O)c1ccccc1-c1ccccc1C(=O)Nc1ccc2c(c1)[nH]c(=O)c1ccccc12 7.57 µM
O=C(NN1C(=O)/C(=C/C=C/c2ccco2)SC1=S)c1ccncc1 6.01 µM
NNC(=O)c1nc[nH]c1C(=O)Nc1ccccn1 8.49 µM
COc1cc(C(=O)Nc2scc(-c3ccc(Br)cc3)c2C(=O)O)cc(OC)c1OC 19 µM
O=C(Nc1ccc2nc(-c3ccco3)c(-c3ccco3)nc2c1)N1CCCC1 7.57 µM
CCn1ccnc1CNCc1cn(-c2cc(C)ccc2C)nc1-c1ccccc1 15.1 µM
CC(=O)Oc1cccc2c1C(=O)c1c(OC(C)=O)cc(C(=O)O)cc1C2=O 16.9 µM
O=C1C(NS(=O)(=O)c2ccc(Br)cc2)=C(N2CCCCC2)C(=O)c2ccccc21 8.49 µM
CCn1nc(C(=O)Nc2nc(-c3ccccn3)cs2)c2ccccc2c1=O 4.26 µM
O=C(CSc1ccc2nnc(-c3ccccn3)n2n1)Nc1ccccc1C(F)(F)F 19 µM
COC(=O)c1ccc(CSc2ccc3nnc(-c4ccccn4)n3n2)o1 16.9 µM
Cn1ccc2c(N3CCCC3)cc3c(c21)C1CCC3C1 (stereo not drawn) 21.3 µM
N#C/C(=C\c1ccc(-c2ccc(C(=O)O)cc2)o1)C(=O)Nc1ccc(F)cc1 16.9 µM
Cc1ccccc1OCCn1cc(C(=S)N2CCN(C)CC2)c2ccccc21 16.9 µM

Potency, inactive:
CCC(=O)Nc1nc2c(OC)ccc(OC)c2s1
CCn1c(C)cc(/C=C2/SC(=O)N(C(C)C(=O)OC)C2=O)c1C (stereo not drawn)
COc1cccc(NC(=O)c2ccc3c(c2)CCN3S(C)(=O)=O)c1
O=C(NNC(=O)c1cc2cc(Br)ccc2oc1=O)c1ccc(O)cc1
CC(C)[C@H](NC(=O)c1ccccc1)C(=O)NC1CCCCCCC1
NC(=O)c1ccc(NC(=O)COC(=O)/C=C/c2ccc(Br)o2)cc1
Cc1ccc(Nc2nnc(SCC(=O)c3c(N)n(C4CC4)c(=O)[nH]c3=O)s2)cc1C
O=S(=O)(c1ccccc1)[C@@]1(c2ccccc2)C[C@@H]2ON=C(c3cccc(-c4ccccc4)c3)[C@@H]2C1
O=C(Nc1nc2ccc(F)cc2s1)C1=NN(c2ccccc2)C(=O)CC1
CC1=C(/C=C/C(C)=C/C=C/C(C)=C/C(=O)Nc2ccc(O)cc2)C(C)(C)CCC1
COc1ccc2cc(C(=O)N3CCN(c4ccc(F)cc4)CC3)[nH]c2c1
CCCC(=O)Nc1ccc(NC(=S)NC(=O)c2cccs2)cc1
COc1ccc(NC(=O)c2ccc(CN3CCc4ccccc4C3)cc2)c(OC)c1
Cc1cc(NC(=O)CS(=O)(=O)c2cn(Cc3cccc(Br)c3)c3ccccc23)no1
COc1ccccc1-n1c(SCC(=O)Nc2cc(C)on2)nc2c(c1=O)SCC2
Cc1ccc(NC(=O)COc2ccc(S(=O)(=O)N3CCOCC3)cc2)cc1
COc1ccc(CCNC(=O)C(=O)NCc2cccs2)cc1OC
CCOc1ccc2ccccc2c1C(=O)N[C@@H]1C(=O)N2[C@@H]1SC(C)(C)[C@@H]2C(=O)O
CC1=C(C(=O)N2CCOCC2)CC(CC(=O)NC(c2ccccc2)c2ccccc2)C(=O)N1Cc1ccc(C(C)(C)C)cc1 (stereo not drawn)
CCOC(=O)CNC(=O)C1CCCN(c2ncccn2)C1 (stereo not drawn)
COc1ccc(CNC(=O)c2sc(=O)n(Cc3cc(Cl)ccc3OC)c2C)cc1
CCOCCCNC(=O)c1cc2sc(Cl)cc2n1CC
O=C(CNC(=O)c1[nH]cnc1C(=O)N[C@@H](Cc1ccccc1)C(=O)OCc1ccccc1)OCc1ccccc1
Cc1cc(C)c(C#N)c(Sc2nnnn2-c2ccccc2)n1
C[C@@H](NC(=O)c1nc[nH]c1C(=O)N[C@@H](Cc1ccccc1)C(=O)OC(C)(C)C)c1ccccc1
CCC(=O)NC(=S)Nc1ccc(NC(=O)COc2ccc([N+](=O)[O-])cc2)cc1
CCCC[C@@]1(C2CCCC2)Cc2cc(OCC(=O)O)c(Cl)c(Cl)c2C1=O
COc1ccc(Nc2nc(C(C)(C)C)nc3c2nnn3Cc2ccccc2Cl)cc1OC
O=C(O)c1ccc(Nc2cnc3ccccc3n2)cc1
Cc1nc2c(C(=O)Nc3ccc(N4CCCC(O)C4)cc3)snc2c(=O)[nH]1 (stereo not drawn)
CC(C)CCNC(=O)c1onc(CSc2ccncc2)c1C(=O)NCCC(C)C
O=C(CN1C(=O)c2ccccc2C1=O)Nc1nc(-c2cccc([N+](=O)[O-])c2)cs1
c1ccc2cc(CSCc3nc4ccccc4[nH]3)ccc2c1
O=C(O)CSCc1nc2cccnc2n1C1CCCCC1
CN(CC(=O)Nc1cccc(F)c1)C(=O)c1ccc(COc2ccccc2)cc1
O=c1c2ccccc2c(C=Nc2cccc(S(=O)(=O)NC3=NCCCCC3)c2)c(O)n1Cc1ccccc1
COc1ccc(-c2csc(-c3ccc(C(=O)O)cc3)n2)cc1
O=C(Cc1ccccc1F)Nc1cccc(S(=O)(=O)N2CCCCC2)c1
CCOC(=O)c1ccc(NC(=O)c2nc[nH]c2C(=O)N[C@@H](Cc2ccccc2)C(=O)OC(C)(C)C)cc1
Cc1ccc(CNC(=O)c2ccc(-n3cccc3)cc2)cc1
CCC(C)C(CO)NC(=O)/C=C/[C@H]1O[C@@H](n2cnc3c(NC(=O)c4ccccc4)ncnc32)[C@H](O)[C@@H]1O (stereo partly drawn)
Cc1cc(=O)n2[nH]c(Nc3cccc(Cl)c3)nc2n1
O=C(C[n+]1ccccc1)c1ccc(O)c(O)c1
COC(=O)c1ccc(C23CC4(C2)[C@H](CN(CC2CCCCC2)[C@@H]4c2ccccc2)C3c2ccc(Cl)nc2)cc1 (stereo partly drawn)
